Results as given in PubChem BioAssay (EPA / NIEHS).
Active and inactive are the calls of the source. How the source made its calls: active means hit-call score of the fitted dose curve at least 0.9, where 1 is the maximum; inactive means score below 0.9.

Assays:
[1] = target: Bile acid receptor (Homo sapiens) (UniProt Q96RI1); assay: ATG_IR1_CIS: Attagene CIS-FACTORIAL HepG2 Assay for human Nuclear Receptor Subfamily 1 Group H Member 4 (NR1H4), IR1 submotif (AID 2282946); conditions: IR1 reporter transcription, actives raise or lower the signal
Bile acid receptor (Homo sapiens), sequence (Q96RI1 whole entry, looked up): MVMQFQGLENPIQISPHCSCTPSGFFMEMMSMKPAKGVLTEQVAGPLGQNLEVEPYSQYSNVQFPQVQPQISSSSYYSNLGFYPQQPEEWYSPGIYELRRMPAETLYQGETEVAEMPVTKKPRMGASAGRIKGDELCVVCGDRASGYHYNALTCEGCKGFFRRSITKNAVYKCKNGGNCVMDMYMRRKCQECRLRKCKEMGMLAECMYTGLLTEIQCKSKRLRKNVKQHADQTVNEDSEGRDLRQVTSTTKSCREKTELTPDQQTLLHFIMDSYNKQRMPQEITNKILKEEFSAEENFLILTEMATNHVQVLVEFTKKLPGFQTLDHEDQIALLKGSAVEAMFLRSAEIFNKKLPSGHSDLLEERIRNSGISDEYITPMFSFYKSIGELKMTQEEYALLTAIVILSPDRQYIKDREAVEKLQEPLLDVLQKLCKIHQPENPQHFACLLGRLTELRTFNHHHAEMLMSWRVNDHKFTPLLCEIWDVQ
Procedure, shortened: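 Fluorescence of capillary-separated, HpaI-digested RT-PCR reporter products gave IR1-element mRNA induction in HepG2 cells 24 h after dosing. Endogenous transcription factors drove the cis-regulated reporters; activity was fitted bidirectionally against DMSO.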

[2] = ATG_GRE_CIS: Attagene CIS-FACTORIAL HepG2 Assay for human Glucocorticoid Response Elements (GRE) (AID 2282947); conditions: HepG2 GRE cis-reporter, Attagene multiplex mRNA; actives raise or lower the signal
Procedure, shortened: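 Read-out: fluorescent reporter-transcript fragments separated by capillary electrophoresis after RT-PCR. Transiently transfected HepG2 cells carrying cis-element-driven reporter units were dosed for 24 h; gain or loss of signal fitted against DMSO control.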

[3] = ATG_ISRE_CIS: Attagene CIS-FACTORIAL HepG2 Assay for human Interferon Regulatory Factor 1 (IRF1) binding to an Interferon-Stimulated Response Element (ISRE) (AID 2282948); conditions: HepG2 ISRE cis-reporter (Attagene), mRNA transcription readout; actives raise or lower the signal
Procedure, shortened: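 Read-out: fluorescent RT-PCR products resolved by capillary electrophoresis, reporting endogenous transcription factor activity via ISRE-driven reporter mRNA in transfected HepG2 cells dosed for 24 h; gain or loss fitted relative to DMSO.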

[4] = ATG_M_32_CIS: Attagene CIS-FACTORIAL HepG2 Assay for M32 Transcription Factor (Internal Marker) (AID 2282949); conditions: HepG2 Attagene cis-factorial M32 reporter, mRNA; actives raise or lower the signal;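 further: background control marker of the multiplexed CIS panel rather than a real target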
Procedure, shortened: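 Using DMSO as baseline, bidirectional curve fits were applied to reporter mRNA signals. These came from transiently transfected HepG2 cells exposed for 24 h, with RNA analysed by RT-PCR, FAM primer extension, HpaI digestion and CE.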

[5] = ATG_M_06_CIS: Attagene CIS-FACTORIAL HepG2 Assay for M06 Transcription Factor (Internal Marker) (AID 2282950); conditions: HepG2 Attagene CIS-FACTORIAL M06 internal marker reporter; actives raise or lower the signal
Procedure, shortened: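 Serves as a background control readout. Transfected HepG2 exposed to compounds for 24 h, then reporter transcripts quantified by fluorescent RT-PCR and capillary electrophoresis. Both directions fitted against DMSO baseline.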

[6] = target: Hypoxia-inducible factor 1-alpha (Homo sapiens) (UniProt Q16665); assay: ATG_HIF1a_CIS: Attagene CIS-FACTORIAL HepG2 Assay for human Hypoxia Inducible Factor 1 (HIF1A) (AID 2282951); conditions: HepG2 Attagene cis-factorial HIF1a reporter transcription; actives raise or lower the signal
Hypoxia-inducible factor 1-alpha (Homo sapiens), sequence (Q16665 whole entry, looked up): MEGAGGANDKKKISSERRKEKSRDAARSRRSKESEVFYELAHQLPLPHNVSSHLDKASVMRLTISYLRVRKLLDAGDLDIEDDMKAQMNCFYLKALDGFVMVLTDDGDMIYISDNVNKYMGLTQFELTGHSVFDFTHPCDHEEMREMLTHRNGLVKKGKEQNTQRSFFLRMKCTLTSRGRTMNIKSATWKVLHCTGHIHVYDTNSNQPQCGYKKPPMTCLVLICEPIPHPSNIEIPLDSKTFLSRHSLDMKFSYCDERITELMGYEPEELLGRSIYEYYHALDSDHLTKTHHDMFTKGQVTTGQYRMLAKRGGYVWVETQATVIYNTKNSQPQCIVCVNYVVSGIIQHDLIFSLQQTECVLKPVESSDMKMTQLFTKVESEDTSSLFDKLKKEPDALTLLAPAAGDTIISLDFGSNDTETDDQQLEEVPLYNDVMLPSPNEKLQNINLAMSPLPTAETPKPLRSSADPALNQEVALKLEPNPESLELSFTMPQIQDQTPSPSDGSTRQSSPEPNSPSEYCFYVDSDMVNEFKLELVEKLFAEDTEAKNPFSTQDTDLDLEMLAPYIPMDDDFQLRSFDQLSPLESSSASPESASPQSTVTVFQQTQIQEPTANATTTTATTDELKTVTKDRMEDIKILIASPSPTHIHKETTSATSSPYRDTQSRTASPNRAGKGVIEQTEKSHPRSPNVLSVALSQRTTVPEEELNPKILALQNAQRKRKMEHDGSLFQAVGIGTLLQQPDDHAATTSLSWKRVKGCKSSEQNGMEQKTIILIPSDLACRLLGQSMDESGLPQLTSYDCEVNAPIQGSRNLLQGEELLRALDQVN
Procedure, shortened: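 Activity is fitted in both directions relative to DMSO. Reporter transcripts are read by RT-PCR, fluorescent primer extension and capillary electrophoresis after 24 h chemical treatment. The cells are HepG2 carrying transiently transfected cis-element-driven reporter units responding to endogenous factors.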

[7] = target: Hepatocyte nuclear factor 6 (Homo sapiens) (UniProt Q9UBC0); assay: ATG_HNF6_CIS: Attagene CIS-FACTORIAL HepG2 Assay for human Hepatocyte Nuclear Factor 6 (HNF6) (AID 2282952); conditions: HepG2 Attagene cis-factorial HNF6 reporter transcription; actives raise or lower the signal
Hepatocyte nuclear factor 6 (Homo sapiens), sequence (Q9UBC0 whole entry, looked up, the tested form may be a part): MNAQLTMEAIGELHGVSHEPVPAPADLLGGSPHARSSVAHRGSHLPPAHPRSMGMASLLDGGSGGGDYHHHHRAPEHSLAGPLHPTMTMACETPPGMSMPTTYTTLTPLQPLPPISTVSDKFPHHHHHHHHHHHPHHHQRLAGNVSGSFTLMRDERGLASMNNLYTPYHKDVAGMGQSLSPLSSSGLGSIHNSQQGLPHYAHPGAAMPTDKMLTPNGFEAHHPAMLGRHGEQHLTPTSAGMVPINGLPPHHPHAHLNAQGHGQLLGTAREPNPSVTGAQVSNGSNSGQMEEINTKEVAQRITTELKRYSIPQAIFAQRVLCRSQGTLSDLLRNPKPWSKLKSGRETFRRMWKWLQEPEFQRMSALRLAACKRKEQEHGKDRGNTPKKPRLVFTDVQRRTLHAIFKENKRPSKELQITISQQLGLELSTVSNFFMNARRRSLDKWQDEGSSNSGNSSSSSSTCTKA
Procedure, shortened: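 Twenty-four-hour chemical treatment of reporter-transfected HepG2 cells precedes RNA isolation, DNase-treated reverse transcription and PCR of reporter sequences. Labelled fragments are sized by capillary electrophoresis and fitted bidirectionally versus DMSO.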

[8] = target: Heat shock factor protein 1 (Homo sapiens) (UniProt Q00613); assay: ATG_HSE_CIS: Attagene CIS-FACTORIAL HepG2 Assay for human Heat Shock Transcription Factor 1 (HSE) (AID 2282953); conditions: HepG2 HSE cis-reporter, Attagene RNA transcription; actives raise or lower the signal
Heat shock factor protein 1 (Homo sapiens), sequence (Q00613 whole entry, looked up): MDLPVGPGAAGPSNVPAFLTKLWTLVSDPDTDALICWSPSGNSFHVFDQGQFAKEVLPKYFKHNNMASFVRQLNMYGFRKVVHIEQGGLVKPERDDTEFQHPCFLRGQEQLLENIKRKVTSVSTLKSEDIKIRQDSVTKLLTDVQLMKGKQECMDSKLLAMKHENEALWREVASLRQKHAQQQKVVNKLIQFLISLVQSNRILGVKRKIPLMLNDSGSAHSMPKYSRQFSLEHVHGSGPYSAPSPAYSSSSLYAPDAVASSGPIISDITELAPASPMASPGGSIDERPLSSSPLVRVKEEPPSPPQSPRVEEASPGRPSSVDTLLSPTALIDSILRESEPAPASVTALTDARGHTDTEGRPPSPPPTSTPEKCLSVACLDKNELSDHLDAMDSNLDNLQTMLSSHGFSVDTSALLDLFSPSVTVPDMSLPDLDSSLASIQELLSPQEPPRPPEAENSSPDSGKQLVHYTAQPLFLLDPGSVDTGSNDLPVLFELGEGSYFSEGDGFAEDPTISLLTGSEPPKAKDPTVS
Procedure, shortened: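 Endogenous transcription factor activity in transiently transfected HepG2, read as reporter mRNA by RT-PCR with fluorescent capillary electrophoresis after 24 h. Gain or loss of signal fitted versus DMSO baseline.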

[9] = ATG_MRE_CIS: Attagene CIS-FACTORIAL HepG2 Assay for human Metal Responsive Element (MRE) (AID 2282954); conditions: HepG2 MRE cis-reporter transcription, Attagene multiplex; actives raise or lower the signal
Procedure, shortened: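 RT-PCR/capillary electrophoresis readout of reporter mRNA, 24 h post-dosing, in HepG2 cells transfected with multiplexed cis-regulated reporter constructs. Gain or loss of signal fitted bidirectionally against DMSO baseline.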

[10] = target: Paired box protein Pax-6 (Homo sapiens) (UniProt P26367); assay: ATG_Pax6_CIS: Attagene CIS-FACTORIAL HepG2 Assay for human Paired Box 6 (PAX6) (AID 2282956); conditions: HepG2 CIS-FACTORIAL PAX6 reporter transcription, RNA readout; actives raise or lower the signal
Paired box protein Pax-6 (Homo sapiens), sequence (P26367 whole entry, looked up): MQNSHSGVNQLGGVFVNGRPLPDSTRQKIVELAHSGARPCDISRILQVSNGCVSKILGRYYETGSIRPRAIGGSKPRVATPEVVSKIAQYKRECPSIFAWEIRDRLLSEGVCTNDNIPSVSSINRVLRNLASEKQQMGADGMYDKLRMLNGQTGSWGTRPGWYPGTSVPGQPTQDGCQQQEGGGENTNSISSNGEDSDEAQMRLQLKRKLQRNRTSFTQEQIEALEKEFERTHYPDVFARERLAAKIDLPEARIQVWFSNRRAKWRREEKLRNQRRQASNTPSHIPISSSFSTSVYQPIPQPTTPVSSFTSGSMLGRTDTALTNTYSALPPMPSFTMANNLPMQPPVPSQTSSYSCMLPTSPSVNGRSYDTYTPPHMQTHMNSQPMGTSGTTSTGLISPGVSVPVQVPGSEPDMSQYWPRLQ
Procedure, shortened: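 Readout: reporter transcript fluorescence after RT-PCR and capillary electrophoresis. Cells: HepG2, transiently transfected with cis-regulated MRTUs. Exposure 24 h. Gain or loss of signal fitted bidirectionally relative to DMSO.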

[11] = ATG_PXRE_CIS: Attagene CIS-FACTORIAL HepG2 Assay for human Pregnane X Receptor Element (PXRE) (AID 2282957); conditions: HepG2 Attagene CIS-FACTORIAL PXRE reporter, mRNA; actives raise or lower the signal
Procedure, shortened: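 Bidirectional activity, baselined to DMSO, derived from reporter mRNA fluorescence (RT-PCR plus capillary electrophoresis) in HepG2 cells bearing cis-promoter reporter units, 24 h exposure.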

[12] = ATG_PPRE_CIS: Attagene CIS-FACTORIAL HepG2 Assay for human Peroxisome Proliferator-activated Response Element (PPRE) (AID 2282958); conditions: HepG2 PPRE cis-element reporter, Attagene transcription factor profiling; actives raise or lower the signal
Procedure, shortened: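 Endogenous PPRE-driven transcription is measured in HepG2 cells carrying transfected multi-reporter constructs. Reporter transcripts are quantified by RT-PCR, HpaI digestion and capillary electrophoresis 24 h after dosing. DMSO baseline, bidirectional fit.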

[13] = ATG_RORE_CIS: Attagene CIS-FACTORIAL HepG2 Assay for human RAR-related Orphan Receptor Element (RORE) (AID 2282959); conditions: HepG2 Attagene cis-factorial RORE reporter, mRNA; actives raise or lower the signal
Procedure, shortened: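 RORE reporter transcripts reflecting endogenous factor activity were read after 24 h compound exposure of transfected HepG2 cells, using reverse transcription, PCR, fluorescent labelling and capillary electrophoresis sizing. Gain or loss fitted against DMSO.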

[14] = ATG_Sox_CIS: Attagene CIS-FACTORIAL HepG2 Assay for human SRY-box transcription factor (SOX) (AID 2282960); conditions: HepG2 Attagene cis-factorial SOX reporter, mRNA; actives raise or lower the signal
Procedure, shortened: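 Reporter transcripts, measured by RT-PCR and capillary electrophoresis of labelled fragments, report endogenous SOX transcription factor activity. Transiently transfected human HepG2 cells receive chemical for 24 h; changes in either direction are fitted relative to DMSO.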

[15] = target: Transcription factor Sp1 (Homo sapiens) (UniProt P08047); assay: ATG_Sp1_CIS: Attagene CIS-FACTORIAL HepG2 Assay for human Specificity Protein 1 (Sp1) (AID 2282961); conditions: HepG2 Sp1 cis-reporter transcription, actives raise or lower the signal
Transcription factor Sp1 (Homo sapiens), sequence (P08047 whole entry, looked up): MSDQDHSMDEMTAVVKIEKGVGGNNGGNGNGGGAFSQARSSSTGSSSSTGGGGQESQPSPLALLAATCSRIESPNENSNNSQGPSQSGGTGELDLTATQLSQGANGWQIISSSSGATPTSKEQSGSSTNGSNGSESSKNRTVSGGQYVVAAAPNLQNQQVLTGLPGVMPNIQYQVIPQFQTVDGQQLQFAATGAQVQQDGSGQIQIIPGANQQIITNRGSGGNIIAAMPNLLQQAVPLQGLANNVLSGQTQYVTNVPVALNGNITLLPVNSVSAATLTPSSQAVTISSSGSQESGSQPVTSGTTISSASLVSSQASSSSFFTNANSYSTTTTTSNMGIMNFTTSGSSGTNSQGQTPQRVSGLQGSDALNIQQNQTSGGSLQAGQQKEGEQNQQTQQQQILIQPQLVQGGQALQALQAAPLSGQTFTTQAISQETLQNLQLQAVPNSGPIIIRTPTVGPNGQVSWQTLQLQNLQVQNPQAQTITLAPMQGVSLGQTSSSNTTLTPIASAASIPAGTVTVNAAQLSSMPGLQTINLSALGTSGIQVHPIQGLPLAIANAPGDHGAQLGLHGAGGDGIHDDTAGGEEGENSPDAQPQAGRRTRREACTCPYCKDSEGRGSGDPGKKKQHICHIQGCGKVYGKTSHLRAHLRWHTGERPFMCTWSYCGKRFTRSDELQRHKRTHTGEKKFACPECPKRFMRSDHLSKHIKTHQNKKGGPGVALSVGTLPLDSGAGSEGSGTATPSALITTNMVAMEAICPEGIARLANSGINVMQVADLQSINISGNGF
Procedure, shortened: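 Read-out is reporter transcript level, measured by RT-PCR and fluorescent capillary electrophoresis after 24 h chemical treatment. System: transiently transfected HepG2 cells reporting endogenous transcription factor activity; gain or loss fitted against DMSO baseline.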

[16] = ATG_SREBP_CIS: Attagene CIS-FACTORIAL HepG2 Assay for human Sterol Regulatory Element Binding (SREBP) (AID 2282962); conditions: HepG2 Attagene cis-factorial SREBP reporter, mRNA; actives raise or lower the signal
Procedure, shortened: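 Readout: fluorescent reporter-transcript peaks resolved by capillary electrophoresis after RT-PCR. Cells were human HepG2 carrying transfected cis-promoter reporter constructs, dosed for 24 h. Gain or loss of signal was fitted against DMSO controls.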

[17] = target: Signal transducer and activator of transcription 3 (Homo sapiens) (UniProt P40763); assay: ATG_STAT3_CIS: Attagene CIS-FACTORIAL HepG2 Assay for human Signal Transducer and Activator of Transcription 3 (STAT3) (AID 2282963); conditions: HepG2, Attagene cis-factorial STAT3 reporter transcription; actives raise or lower the signal
Signal transducer and activator of transcription 3 (Homo sapiens), sequence (P40763 whole entry, looked up, the tested form may be a part): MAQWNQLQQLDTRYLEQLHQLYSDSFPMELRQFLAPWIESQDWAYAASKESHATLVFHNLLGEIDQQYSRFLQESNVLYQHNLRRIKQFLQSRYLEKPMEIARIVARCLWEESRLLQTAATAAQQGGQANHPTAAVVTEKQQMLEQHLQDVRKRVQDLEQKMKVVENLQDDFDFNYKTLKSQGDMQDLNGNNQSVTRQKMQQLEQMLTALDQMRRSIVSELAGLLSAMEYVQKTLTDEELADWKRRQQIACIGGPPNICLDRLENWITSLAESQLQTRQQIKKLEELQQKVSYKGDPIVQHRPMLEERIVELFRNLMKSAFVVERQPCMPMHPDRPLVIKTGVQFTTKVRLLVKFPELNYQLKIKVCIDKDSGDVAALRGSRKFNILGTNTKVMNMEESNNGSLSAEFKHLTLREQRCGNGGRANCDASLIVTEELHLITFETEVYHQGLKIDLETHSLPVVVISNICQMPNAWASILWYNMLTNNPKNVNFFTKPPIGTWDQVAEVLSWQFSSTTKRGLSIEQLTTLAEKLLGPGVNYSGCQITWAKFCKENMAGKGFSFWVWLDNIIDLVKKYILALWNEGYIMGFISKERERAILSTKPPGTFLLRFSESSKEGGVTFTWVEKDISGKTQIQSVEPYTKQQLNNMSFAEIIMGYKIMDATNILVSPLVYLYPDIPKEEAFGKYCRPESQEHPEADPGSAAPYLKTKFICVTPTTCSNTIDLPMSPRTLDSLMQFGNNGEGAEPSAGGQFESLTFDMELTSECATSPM
Procedure, shortened: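 Readout: fluorescent reporter mRNA fragments resolved by capillary electrophoresis. Setup: HepG2 transfected with MRTUs reporting endogenous transcription-factor activity, dosed 24 h. Gain or loss of signal fitted bidirectionally against DMSO control.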

[18] = ATG_TCF_b_cat_CIS: Attagene CIS-FACTORIAL HepG2 Assay for human T-Cell-Factor with beta-catenin (TCF/b-cat) (AID 2282965); conditions: HepG2 TCF/beta-catenin cis-reporter transcription, actives raise or lower the signal
Procedure, shortened: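 HepG2 cells transiently transfected with cis-promoter-driven multiplexed reporter units; reporter mRNA measured 24 h after dosing by RT-PCR, FAM labelling, HpaI digestion and capillary electrophoresis. Bidirectional fitting relative to DMSO baseline.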

[19] = ATG_PBREM_CIS: Attagene CIS-FACTORIAL HepG2 Assay for human Phenobarbital-responsive Enhancer Module (PBREM) (AID 2282955); conditions: HepG2 PBREM cis-reporter, Attagene multiplexed transcription; actives raise or lower the signal
Procedure, shortened: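 Endogenous transcription factor activity was read from reporter transcripts in transiently transfected human HepG2 liver cells after 24 h dosing. RT-PCR products were fluorescently labelled, HpaI-cut and sized by capillary electrophoresis; activity fitted bidirectionally against DMSO baseline.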

[20] = ATG_TA_CIS: Attagene CIS-FACTORIAL HepG2 Assay for human TA Basal Promoter (AID 2282964); conditions: HepG2 Attagene CIS-factorial TA basal promoter reporter; actives raise or lower the signal
Procedure, shortened: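 Background-control readout: TA basal promoter reporter mRNA, fitted in both directions relative to DMSO. Measured by RT-PCR and capillary electrophoresis 24 hours after treating HepG2 human liver cells transiently carrying multiplexed cis-regulated reporter constructs.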

SMILES: OCC1CO1 (centres undefined)
- outcome [1]: inactive
- outcome [2]: inactive
- outcome [3]: inactive
- outcome [4]: inactive
- outcome [5]: inactive
- outcome [6]: inactive
- outcome [7]: inactive
- outcome [8]: inactive
- outcome [9]: inactive
- outcome [10]: inactive
- outcome [11]: inactive
- outcome [12]: inactive
- outcome [13]: inactive
- outcome [14]: inactive
- outcome [15]: inactive
- outcome [16]: inactive
- outcome [17]: inactive
- outcome [18]: inactive

SMILES: Oc1ccccc1Br
- outcome [1]: inactive
- outcome [2]: inactive
- outcome [3]: inactive
- outcome [5]: inactive
- outcome [6]: inactive
- outcome [7]: inactive
- outcome [8]: inactive
- outcome [9]: inactive
- outcome [19]: inactive
- outcome [10]: inactive
- outcome [11]: inactive
- outcome [12]: inactive
- outcome [13]: inactive
- outcome [14]: inactive
- outcome [15]: inactive
- outcome [17]: inactive
- outcome [20]: inactive
- outcome [18]: inactive

SMILES: CCOP(=S)(OCC)SCn1nnc2ccccc2c1=O
- outcome [1]: inactive
- outcome [2]: inactive
- outcome [3]: inactive
- outcome [4]: inactive
- outcome [5]: inactive
- outcome [6]: inactive
- outcome [7]: inactive
- AC50 [8]: 166 µM (active)
- AC50 [9]: 78.5 µM (active)
- AC50 [19]: 1.32 µM (active)
- outcome [10]: inactive
- AC50 [11]: 0.673 µM (active)
- outcome [13]: inactive
- outcome [14]: inactive
- outcome [15]: inactive
- outcome [16]: inactive
- outcome [17]: inactive
- outcome [20]: inactive
- outcome [18]: inactive

SMILES: ClC(Cl)=C(c1ccc(Cl)cc1)c1ccccc1Cl
- AC50 [1]: 43.7 µM (active)
- AC50 [2]: 124 µM (active)
- outcome [3]: inactive
- outcome [4]: inactive
- outcome [5]: inactive
- outcome [6]: inactive
- outcome [7]: inactive
- AC50 [8]: 41.7 µM (active)
- AC50 [9]: 100 µM (active)
- outcome [19]: inactive
- AC50 [10]: 100 µM (active)
- AC50 [11]: 2.77 µM (active)
- outcome [14]: inactive
- AC50 [15]: 27.3 µM (active)
- outcome [17]: inactive
- outcome [20]: inactive

SMILES: C=C(C)C(=O)OCC1CO1 (centres undefined)
- outcome [1]: inactive
- outcome [2]: inactive
- outcome [3]: inactive
- outcome [4]: inactive
- outcome [5]: inactive
- outcome [6]: inactive
- outcome [7]: inactive
- outcome [8]: inactive
- outcome [9]: inactive
- outcome [19]: inactive
- outcome [10]: inactive
- outcome [11]: inactive
- outcome [13]: inactive
- outcome [14]: inactive
- outcome [15]: inactive
- outcome [16]: inactive
- outcome [17]: inactive
- outcome [20]: inactive
- outcome [18]: inactive

SMILES: c1nc[nH]n1
- outcome [1]: inactive
- outcome [2]: inactive
- outcome [3]: inactive
- outcome [5]: inactive
- outcome [6]: inactive
- outcome [7]: inactive
- outcome [8]: inactive
- outcome [9]: inactive
- outcome [19]: inactive
- outcome [10]: inactive
- AC50 [11]: 59.3 µM (active)
- outcome [12]: inactive
- outcome [13]: inactive
- outcome [14]: inactive
- outcome [15]: inactive
- outcome [17]: inactive
- outcome [20]: inactive
- outcome [18]: inactive

SMILES: O=P1(N(CCCl)CCCl)NCCCO1 (centres undefined)
- outcome [1]: inactive
- outcome [2]: inactive
- outcome [3]: inactive
- outcome [5]: inactive
- outcome [7]: inactive
- outcome [8]: inactive
- outcome [9]: inactive
- outcome [19]: inactive
- outcome [10]: inactive
- outcome [11]: inactive
- outcome [13]: inactive
- outcome [14]: inactive
- outcome [15]: inactive
- outcome [16]: inactive
- outcome [17]: inactive
- outcome [18]: inactive
